# “And” between values parts separate entries of the source, which are not always exact repeats. Identical values can stand only once. Results filed as inconclusive are left out. A call without a number means that no potency is given here. The source made the active and inactive calls. Calls come from the whole dose curve; as a rule, active = well fitted cell-killing curve with a large enough effect in the repeat runs; inconclusive = weak or mixed curves, or effect the other way; inactive = flat fitted curve, though single readings scatter.
# Assay: qHTS RealTime-Glo MT Cell Viability Assay in HEK293 cells - 8 hour (AID 1224887); note: nearly all actives have a fitted effect of over 50% in size
# Conditions: RealTime-Glo luminescence; series mostly up to 76.8 µM
# Description: U.S. Tox21 Program National Center for Advancing Translational Sciences [NCATS] NIH Chemical Genomics Center [NCGC] U.S. Environmental Protection Agency [EPA] National Institutes of Environmental Health Sciences [NIEHS] National Toxicology Program [NTP] U.S. Food and Drug Administration [FDA] Tox21 Assay Overview: Measure of cell viability is critical in the cell-base assay. Analysis of cell viability is necessary for the characterization of cell responses to cytotoxic drugs and environmental stress. A RealTime-Glo MT Cell Viability Assay to monitor cell viability in real time of continues cell culture during 40 hours of compound treatment was used to screen Tox21 10K library compounds in Hek293 cells. The RealTime-Glo MT Cell Viability Assay is a nonlytic, homogeneous, bioluminescent method to measure cell viability in real time using a simple, plate-based method. The assay involves adding NanoLuc luciferase and a cell-permeant prosubstrate to cells in culture. Viable cells reduce the proprietary prosubstrate to generate a substrate for NanoLuc luciferase. This substrate diffuses from cells into the surrounding culture medium, where it is rapidly used by the NanoLuc Enzyme to produce a luminescent signal. The signal correlates with the number of viable cells, making the assay well suited for cytotoxicity studies.
# Tox21 Assay Protocol Summary: The mixture of Hek293 cell suspension and reagents were dispensed at 600cells/6 ul/well in 1536-well tissue culture treated black solid bottom plates using a Multidrop dispenser. After the assay plates were incubated at a 37 C/5% CO2 incubator for 5 hours, 23 nL of compounds dissolved in DMSO, positive and negative controls was transferred to the assay plate by a pintool work station. The plates were incubated at 37 C for 40 hours. The luminescence intensity were measured at 0h, 8h, 16h, 24h, 32h and 40h time points using ViewLux plate reader during compound treatment.
# Potency is the fitted concentration of half-maximal effect.
row,SMILES,Potency
1,CCCCCCOc1ccc(O)cc1,0.0617 µM (active)
2,CCC(=O)OCCc1ccccc1,inactive
3,O=C1Nc2ccc(Cl)cc2[C@@](C#CC2CC2)(C(F)(F)F)O1,23.9 µM (active)
4,Cc1cc(C)c(C=O)c(C)c1,inactive
5,C=C(c1ccc(C(=O)O)cc1)c1cc2c(cc1C)C(C)(C)CCC2(C)C,inactive
6,CC(=O)OC(OC(C)=O)c1ccc([N+](=O)[O-])o1,39.6 µM (active)
7,CS(C)(=O)=O,inactive
8,CCOC(/C=C(\C)CCC=C(C)C)OCC,inactive
9,O=C(O)Cc1ccc(OCCNC[C@H](O)c2ccccc2)cc1,inactive
10,CCCCOC(=O)C(C)CC (stereo not given),inactive
11,CCCCCCCC(=O)OCC,inactive
12,CCN=c1cc2oc3cc(NCC)c(C)cc3c(-c3ccccc3C(=O)OCC)c-2cc1C,17.3 µM (active) and 17.4 µM (active)
13,COc1ccccc1OCCNCC(O)COc1cccc2[nH]c3ccccc3c12 (stereo not given),16.9 µM (active)
14,CCC(C)c1cc([N+](=O)[O-])cc([N+](=O)[O-])c1OC(=O)OC(C)C (stereo not given),49 µM (active)
15,c1cc2c3c(c1)ccc1cccc(c13)C2,inactive
16,Cc1cccc(C)n1,inactive
17,CN1[C@@H]2CC[C@H]1CC(OC(=O)C(CO)c1ccccc1)C2 (stereo not given in full),inactive
18,Cc1cccc(Br)c1,inactive
19,CCCC(=O)OCC(COC(=O)CCC)OC(=O)CCC,inactive
20,Cc1occc1SSc1ccoc1C,inactive

row,SMILES,Potency
1,CCCCCCCCCCCCCC[n+]1ccccc1,54.9 µM (active)
2,CC1(C)C(=O)N(CO)C(=O)N1CO,inactive
3,CC1=C(/C=C/C(C)=C/C=C/C(C)=C/C(=O)Nc2ccc(O)cc2)C(C)(C)CCC1,710 nM (active) and 239 nM (active)
4,NC(=O)c1nc(-c2cccc(-c3cc(F)ccc3OCC(F)(F)C(F)(F)F)c2)n[nH]1,inactive
5,CCCCCCCOC(=O)c1ccccc1C(=O)OCCCCCCC,inactive
6,O=C[C@H](O)[C@H](O)[C@H](O)CO,inactive
7,CCCN(CCc1cccs1)[C@H]1CCc2c(O)cccc2C1,15.1 µM (active)
8,COC(=O)C1=C(C)NC(C)=C(C(=O)OCCCN2CCC(c3ccccc3)(c3ccccc3)CC2)C1c1cccc([N+](=O)[O-])c1 (stereo not given),16.9 µM (active)
9,CCCCCCOc1cc(C)c(O)c(C)c1C,14 µM (active)
10,CO[Si](CCC1CCC2OC2C1)(OC)OC (stereo not given),inactive
11,O=C1OC(=O)c2ccc3c4c(ccc1c24)C(=O)OC3=O,inactive
12,CC1=CCC(=O)O1,inactive
13,Cc1cn[nH]c1,inactive
14,O=C(O)CC(=O)O,inactive
15,CC1CCCCC1,inactive
16,CCCCCCCCCC(=O)N(C)C,inactive
17,C=CCCCCCCC=C,inactive
18,Brc1ccccn1,inactive
19,CCCCCCCC(OC)OC,inactive
20,CCN(CC)CCOc1ccc(C(O)(Cc2ccc(Cl)cc2)c2ccc(C)cc2)cc1 (stereo not given),21.3 µM (active)

# — PubChem BioAssay (Tox21)
